The source of these data is publication PMC4336329 (PLoS ONE, 2015).

Hit rate of the full screen: of about 310,000 compounds, about 14,000 (4.5%) showed an effect of 50% or more. Effects have a minus sign here. The full list was thinned out, with strong results kept by preference.
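Note: peak tail current of the secondary pulse compared with the same well before compound.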

This test deals with human ether-à-go-go-related gene (hERG) potassium channel (human, UniProt Q12809). The test can be described thus: primary screen, population patch clamp on CHO cells stably expressing hERG; higher = less effect of the substance.
Chain of human ether-à-go-go-related gene (hERG) potassium channel (Q12809 whole entry, looked up): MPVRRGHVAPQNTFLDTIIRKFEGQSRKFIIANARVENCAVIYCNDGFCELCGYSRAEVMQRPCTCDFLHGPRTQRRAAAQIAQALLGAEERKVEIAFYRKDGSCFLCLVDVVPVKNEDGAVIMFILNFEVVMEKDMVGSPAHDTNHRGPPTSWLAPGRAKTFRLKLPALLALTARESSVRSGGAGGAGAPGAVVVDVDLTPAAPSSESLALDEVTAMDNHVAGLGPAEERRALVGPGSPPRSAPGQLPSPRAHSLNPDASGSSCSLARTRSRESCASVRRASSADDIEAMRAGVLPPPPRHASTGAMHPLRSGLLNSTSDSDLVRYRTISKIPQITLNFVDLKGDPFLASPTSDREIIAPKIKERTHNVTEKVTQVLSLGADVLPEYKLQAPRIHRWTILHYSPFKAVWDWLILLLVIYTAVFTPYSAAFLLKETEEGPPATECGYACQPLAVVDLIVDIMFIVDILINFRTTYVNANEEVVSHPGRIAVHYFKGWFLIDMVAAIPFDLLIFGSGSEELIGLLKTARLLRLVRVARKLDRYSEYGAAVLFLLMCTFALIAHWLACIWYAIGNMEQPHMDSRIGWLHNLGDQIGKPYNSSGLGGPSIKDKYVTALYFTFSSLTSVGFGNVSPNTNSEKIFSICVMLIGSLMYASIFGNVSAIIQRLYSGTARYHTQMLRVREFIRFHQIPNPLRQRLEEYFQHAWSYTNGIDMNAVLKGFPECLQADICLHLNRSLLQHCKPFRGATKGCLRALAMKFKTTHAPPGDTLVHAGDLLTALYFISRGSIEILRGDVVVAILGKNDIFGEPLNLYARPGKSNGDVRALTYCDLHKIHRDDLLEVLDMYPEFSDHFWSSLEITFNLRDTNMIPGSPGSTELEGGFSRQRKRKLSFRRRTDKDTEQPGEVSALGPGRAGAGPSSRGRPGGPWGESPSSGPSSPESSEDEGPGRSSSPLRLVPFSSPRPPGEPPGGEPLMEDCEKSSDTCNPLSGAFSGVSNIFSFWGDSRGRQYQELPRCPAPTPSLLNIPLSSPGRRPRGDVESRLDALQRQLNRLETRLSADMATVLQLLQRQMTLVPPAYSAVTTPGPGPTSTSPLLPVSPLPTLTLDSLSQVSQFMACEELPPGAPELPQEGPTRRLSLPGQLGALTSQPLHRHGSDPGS
`CCC(C)NC(=O)CCn1ccc2cc(S(=O)(=O)N3CCCC3)ccc21` (stereo not shown): the “hERG current change (%, negative = inhibition) at 10uM” value was 12.3%. The value for `COc1ccc(N2CCN(Cc3nc4cc(Cl)ccc4c(=O)[nH]3)CC2)cc1` was 13.4%.

`CCN(CC)CC(O)Cn1c2ccccc2c2ccccc21` (stereo not shown): the “hERG current change (%, negative = inhibition) at 10uM” value was -16%. On to `COc1ccc(OCC(O)Cn2c(Br)nc3c2c(=O)[nH]c(=O)n3C)cc1` (stereo not shown), for which the “hERG current change (%, negative = inhibition) at 10uM” value is given as -12.6%.

For `CCc1ccc(-c2nc(SCC(=O)NC3CCS(=O)(=O)C3)n[nH]2)cc1` (stereo not shown), the “hERG current change (%, negative = inhibition) at 10uM” value amounted to 4.84%. The value for `Cc1nc2scc(C)n2c(=O)c1S(=O)(=O)Nc1ccc(F)cc1` was -22.8%; that for `O=C(Nc1ccc2oc(-c3cccnc3)nc2c1)c1ccco1` was -33.2%.

For `COc1ccc(C(=S)N2CCN(C)CC2)cc1Br`, the “hERG current change (%, negative = inhibition) at 10uM” value is -9.51%. With `CC(=O)NCCNC(=O)c1cccc(NS(=O)(=O)c2ccc3c(c2)OCCO3)c1` the figure was -2.65%; with `Cc1cc(C)n2nc(CC(=O)NC3CCCCCC3)nc2n1`, 5.03%. The value for `CCCCCCCCNC(=O)c1ccc(C)cc1` was 10.9%. `Cc1ccc(-c2csc3nc[nH]c(=S)c23)cc1C`: the “hERG current change (%, negative = inhibition) at 10uM” value is given as 27.5%. As for `O=C(c1ccc(Cl)c(S(=O)(=O)N2CCCCCC2)c1)N1CCCC1`, the “hERG current change (%, negative = inhibition) at 10uM” value was -38.9%.

For `CCOC(=O)c1c(-c2ccccc2)oc2cc(Br)c(O)cc12`, the “hERG current change (%, negative = inhibition) at 10uM” value is recorded as 3.65%. The value for `Cc1ccc(CN2CCC(CNC(=O)C3CCCN(c4ncnc5c4nc4n5CCCCC4)C3)CC2)cc1` (stereo not shown) was -45%; that for `Cc1ccc2[nH]cc(CCCN3C(=O)c4ccccc4C3=O)c2c1` was -51.4%. The value for `CCN1C(=O)CC(c2ccco2)Sc2ccccc21` (stereo not shown) was -16.8%; that for `O=C(c1cccs1)N1CCC(C(=O)N2CCN(Cc3ccc4c(c3)OCO4)CC2)CC1` was -59.9%. For the molecule `Cc1ccc(CNC(=O)c2ccc3c(=O)n(CC4CCCO4)c(=S)[nH]c3c2)cc1` (stereo not shown), the “hERG current change (%, negative = inhibition) at 10uM” value came out at -9.6%. In the case of `COC(=O)C1=C(C)N=C2SCCC(=O)N2C1c1cccs1` (stereo not shown), the “hERG current change (%, negative = inhibition) at 10uM” value is recorded as 10.4%.

For `CC(C(=O)Nc1ccc(C#N)cc1)N(C)CC(=O)Nc1cccc(F)c1` (stereo not shown), the “hERG current change (%, negative = inhibition) at 10uM” value is given as -64.7%. As to `CN(C)c1ccc(NC(=O)c2ccc(COc3cccc(Cl)c3)o2)cc1`, the “hERG current change (%, negative = inhibition) at 10uM” value is reported as 0.95%. For `CCCCOc1cccc(C(=O)NC(=S)Nc2cccc(NC(=O)c3ccccc3Cl)c2)c1`, the “hERG current change (%, negative = inhibition) at 10uM” value was -8.49%. Take `O=C(C1CCCN(c2ncnc3c2nc2n3CCCCC2)C1)N1CCN(c2ccccc2F)CC1` (stereo not shown): the “hERG current change (%, negative = inhibition) at 10uM” value is on record as -72%. `CC(NCc1ccc([N+](=O)[O-])cc1)C1COc2ccccc2O1.O=C(O)C(=O)O` (stereo not shown): the “hERG current change (%, negative = inhibition) at 10uM” value is given as -66.2%. On to `COc1ccc(S(N)(=O)=O)cc1C(=O)NCC(C)(C)N1CCOCC1`, for which the “hERG current change (%, negative = inhibition) at 10uM” value was 8.36%.

In the case of `Cc1ccc(Cl)cc1NC(=O)CN1CCOCC1`, the “hERG current change (%, negative = inhibition) at 10uM” value turned out to be -0.857%. Regarding `CCn1c(SCC(=O)Nc2cc(OC)c(OC)c(OC)c2)nnc1-c1cccs1`, the “hERG current change (%, negative = inhibition) at 10uM” value was found to be -7.07%. On to `NC(=S)N/N=C/c1coc2ccc(F)cc2c1=O`, for which the “hERG current change (%, negative = inhibition) at 10uM” value is 10.3%.

In the case of `CN(C)S(=O)(=O)c1ccc(NC(=S)NC(=O)C2CCC2)cc1`, the “hERG current change (%, negative = inhibition) at 10uM” value is given as 10.3%. Turning to `Cn1c2ccccc2c2cc(C(=O)NNS(=O)(=O)c3ccc(F)cc3)sc21`, the “hERG current change (%, negative = inhibition) at 10uM” value was -5.97%. For the molecule `CON=C1CCN(c2ncc(C(F)(F)F)cc2Cl)CC1`, the “hERG current change (%, negative = inhibition) at 10uM” value is recorded as -5.78%. Take `N=c1c(C(=O)NC2CCCC2)cc2c(=O)n3ccccc3nc2n1CC1CCCO1` (stereo not shown): the “hERG current change (%, negative = inhibition) at 10uM” value is -83.7%.

Turning to `CCOC(=O)C1CCCN(c2nc3ccccc3nc2C(C#N)C(=O)OCC)C1` (stereo not shown), the “hERG current change (%, negative = inhibition) at 10uM” value was -14%. Take `Cc1cc2c(c(=O)n1CCN(C)C)C(c1ccc(Br)cc1)C(C#N)=C(N)O2` (stereo not shown): the “hERG current change (%, negative = inhibition) at 10uM” value is listed as -58.5%. The value for `COc1ccccc1NC(=S)NNC(=O)c1ccccc1Br` was -70.9%; that for `S=c1[nH]nc(-c2ccco2)n1/N=C/C=C/c1ccco1` was 13.7%. The value for `COc1cc(C2(c3ccc(O)c(OC)c3)C(=O)N(C)c3ccc(C)cc32)ccc1O` was -19%; that for `O=C(Nc1cccnc1)c1ccc(Cl)c(Cl)c1` was 10.3%; that for `Clc1cccc(-c2nc(NCCCN3CCOCC3)c3ccccc3n2)c1` was -10.1%. With `COc1ccc(-n2c(SCC(=O)Nc3cc(C)on3)nc3c(c2=O)SCC3)cc1` the figure was 12.1%; with `COc1ccccc1OCc1ccc(C(=O)NC(C)(C)C)o1`, 2.29%; with `O=[N+]([O-])c1cc(-c2nc3nc4ccccc4nc3n2CCc2ccccc2)cc([N+](=O)[O-])c1`, 3.97%.

As for `COCCCN1CN(S(=O)(=O)c2ccc(Cl)cc2)c2nc3ccccc3nc21`, the “hERG current change (%, negative = inhibition) at 10uM” value amounted to -32.7%.

With `CCC(=O)OCCn1c(Br)nc2c1c(=O)[nH]c(=O)n2C`, the “hERG current change (%, negative = inhibition) at 10uM” value is -0.796%. On to `Cc1ccc(NC(=O)NCCN2CCCCC2)cc1C`, for which the “hERG current change (%, negative = inhibition) at 10uM” value is reported as -15.8%. With `COCC(C)NC(=O)c1ccc2c(c1)S(=O)(=O)c1ccccc1C2=O` (stereo not shown), the “hERG current change (%, negative = inhibition) at 10uM” value was determined as 3.96%. The value for `Cc1ccc2c(c1)sc(=NC(=O)C1CC1)n2C` was -4.01%; that for `CCn1cc(C(=O)NCCC(C)C)c(=O)c2cc(F)c(N3CCN(C(=O)c4ccco4)CC3)cc21` was -11.3%. As to `COCc1nnc(NC(=O)c2cc(C(=O)OC)cc([N+](=O)[O-])c2)s1`, the “hERG current change (%, negative = inhibition) at 10uM” value is given as -2.76%. As to `COCCNC(=O)c1cc2c(=O)n3cccc(C)c3nc2n1C`, the “hERG current change (%, negative = inhibition) at 10uM” value is listed as 11.7%.

In the case of `COc1ccc(Oc2ccc(C(F)(F)F)cc2NC(=O)c2ccc(OC)cc2)cc1`, the “hERG current change (%, negative = inhibition) at 10uM” value is recorded as 12.5%. With `O=C(CCCCCBr)N1CCC(CC2CC(c3ccc(Cl)cc3)=NO2)(C(=O)NCC2CCCCC2)CC1` (stereo not shown) the figure was -74.6%; with `Cc1cc(NC(=O)CN2CCC(n3nnc4cc(C(F)(F)F)ccc43)CC2)no1`, -50%.

As to `CCCN(CC(=O)Nc1ccccc1OC)C(=O)c1ccc(S(=O)(=O)Nc2ccccc2)cc1`, the “hERG current change (%, negative = inhibition) at 10uM” value was -53.4%. Turning to `CN(Cc1ccccc1)C(=O)COC(=O)C1CCN(S(=O)(=O)c2ccc(Cl)c(C(F)(F)F)c2)CC1`, the “hERG current change (%, negative = inhibition) at 10uM” value is on record as -15.8%. The value for `[S-]C(=Nc1ccc(Cl)cc1)N[n+]1ccccc1` was 1.12%; that for `COc1ccc(C(=O)C2CCCN(C(=O)c3cc(C(C)C)no3)C2)cc1F` (stereo not shown) was -56.9%; that for `Cc1cccc(C)c1NC(=O)CSc1nnc(-c2ccoc2C)n1CCc1ccccc1` was -46.3%.

Take `O=C(CCCCCn1c(=S)[nH]c2ccc(N3CCOCC3)cc2c1=O)NC1CCN(Cc2ccccc2)CC1`: the “hERG current change (%, negative = inhibition) at 10uM” value is on record as -9.35%. With `CS(=O)(=O)N1CCN(Cc2ccc(C(F)(F)F)cc2)CC1.O=C(O)C(=O)O`, the “hERG current change (%, negative = inhibition) at 10uM” value is on record as 0.441%.

As to `CN(Cc1ccccc1)C(=O)c1nc2ccccn2c1CNCCCOc1cccnc1`, the “hERG current change (%, negative = inhibition) at 10uM” value was -52.3%. Consider `Cc1cc(/C=N/O)c(C)n1-c1ccc(Br)cc1`, for which the “hERG current change (%, negative = inhibition) at 10uM” value is recorded as -34.2%. As to `O=C(Nc1ccccc1)c1cc(-n2cnnc2)ccc1Cl`, the “hERG current change (%, negative = inhibition) at 10uM” value is reported as 9.46%.
